Assay results taken from PubChem BioAssay AID488899 (Broad Institute, 2010).
In all, about 330,000 compounds went through this assay and about 2,800 (0.85%) were called active.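 The calls were made as follows: active = mean inhibition across replicates of 60% or more, whatever share of single replicates reaches that level; inconclusive = some that reach 60%, reason not given; inactive = mean inhibition across replicates below 60%.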 What follows is part of a selection rich in actives, with near analogues and random picks from the rest.

Assay: MITF transcriptional activity suppression – cell-based, SK-MEL-5, single point, luciferase, primary screen (AID 488899)
Conditions: SK-MEL-5 TRPM1 promoter luciferase, 24 h; at 12.5 µM; stronger effect = higher value

inhibition, active:
COc1ccc2c(c1)c(=Cc1ccc(N(C)C)cc1)c1cc(-c3ccccc3)[n+](C)n12 95.7%
CN(C)CC(O)COc1ccc(C(C)(C)c2ccc(OCC(O)CN(C)C)cc2)cc1 (centres undefined) 65.7%
COc1cc2c(cc1OC)C(C)N(S(=O)(=O)c1cnc(Cl)c(Cl)c1)CC2 (centres undefined) 76%
CC(=O)Nc1ccc(NC(=O)C(C)OC(=O)c2ccccc2C(=O)c2ccc(Cl)c([N+](=O)[O-])c2)cc1 (centres undefined) 75.9%
COc1cc(/C=C2\Oc3ccc(C#Cc4ccc(O)cc4)cc3C2=O)cc(OC)c1 73.1%
O=C(CN1C(=O)c2ccccc2S1(=O)=O)N1CCc2ccccc21 74.1%
Cc1cc2oc3ccc(NCCC4CCCN4C)cc3c(=O)c2cc1C (centres undefined) 82.2%
CCCCCCCCn1c2c(c(=N)c3c1CCC3)CCCC2 77.2%
C/C(=N\NC(=O)Cc1ccc(Cl)cc1)c1ccccn1 80%
Cc1ccc(CS(=O)(=O)c2ncc(Cl)c(C(=O)Nc3nnc(C)s3)n2)cc1 85.4%
O=C(OC12CC3CC(CC(C3)C1)C2)c1ccc(NCc2cc(O)ccc2O)cc1 66.6%
COc1ccc(Cc2nnc(N/N=C/c3ccccc3O)[nH]c2=O)cc1OC 64%
Nc1ccccc1SC(C[N+](=O)[O-])c1ccccc1 (centres undefined) 75.5%
O=C1Nc2cc(C(=O)N3CCC(N4CCCCC4)CC3)ccc2S/C1=C\c1ccccc1 88.1%
O=C(NC(Nc1nc2ccc([N+](=O)[O-])cc2s1)(C(F)(F)F)C(F)(F)F)c1ccccc1 70.9%
COc1ccc(CNC(=O)C[C@H]2C[C@H](C(=O)N3CCOCC3)[C@@]3(CCC4CCCC4)c4[nH]c5ccc(Cl)cc5c4CCN3C2=O)cc1OC 72.7%
Cc1cc(C)nc(S/C=C/C(=O)c2ccccc2)n1 80.6%
Oc1c(CN2CCN(c3ccc(F)cc3)CC2)cc(Cl)c2cccnc12 70.7%

inhibition, inactive:
CC(C)c1ccc(Cc2nnc(NCCCO)[nH]c2=O)cc1 -0.574%
CCCC/C(C)=N/NC(=O)NC1CCCCC1 4.57%
CCc1ccc(OCC2c3cc(OC)c(OC)cc3CCN2C(C)=O)cc1 (centres undefined) -0.63%
O=[N+]([O-])c1cccc(C=NN=Cc2ccccc2O)c1 -42.5%
CCOC(=O)C1CCCN(C(=O)/C=C/c2ccc(OC)cc2)C1 (centres undefined) -11.1%
COc1cc2ccccc2cc1C(=O)N(CCN(C)C)c1nc2c(F)cccc2s1 2.41%
C[C@H](CO)N1C[C@H](C)[C@H](CN(C)CC2CC2)Oc2ccc(NC(=O)CCN3CCOCC3)cc2C1=O -4.39%
CC(C)c1cc(N=O)cc(C(C)C)c1O -4.28%
CC1CN(C(=O)CCC(=O)NCc2cccnc2)c2ccccc2O1 (centres undefined) -4.62%
CC(C)c1ccc(S(=O)(=O)N2CCN(C(=O)CN3C(=O)NC(C)(c4ccccc4)C3=O)CC2)cc1 (centres undefined) -4.8%
Cc1ccc(C(=O)Nc2ccc(NC(=O)c3cccs3)cc2)c(C)c1 -4.59%
CC(C)(C)n1nc2c(c1NC(=O)c1ccc(S(=O)(=O)N3CCCC3)cc1)CS(=O)C2 (centres undefined) -11.4%
C=CCn1cc(C(=O)NCc2ccc(Cl)cc2)c(=O)c2cc(S(=O)(=O)N(CC)CC)ccc21 -5.87%
C#CCOCCOCCOCCNc1nc(N2CCN(C(=O)CCCCCCCCCCNC(=O)[C@H](CCCCN)n3cc(C)nn3)CC2)nc(N2CCN(C(=O)CCCCCCCCCCNC(=O)[C@H](CO)n3cc(CCCSC)nn3)CC2)n1 47.5%
COc1ccc(OCCNS(=O)(=O)Cc2ccccc2)cc1 0.0862%
O=C(CN1C(=O)c2ccccc2S1(=O)=O)NC1CCCCC1 4.83%
O=C(CSc1n[nH]c(-c2cccs2)n1)N1CCCCC1 -12.1%
COC(=O)C1CC2=C(CC(C)(C)CC2=O)N(c2ccccc2)C1=O (centres undefined) -6.85%
Cc1ccc2nc(-c3ccc(Br)cc3)cn2c1 50.5%
FC(F)(F)c1cccc(Cc2noc(CN3CCC(N4CCCCC4)CC3)n2)c1 1.26%
CCOc1cc(N2CCOCC2)c(OCC)cc1NC(=O)COc1cccc(Cl)c1 0.482%
CSc1ccccc1NC(=O)c1cnc2sc(C)cn2c1=O -128%
Cn1c(NC(=O)c2ccccc2)nc2ccccc21 -26.1%
CS(=O)(=O)c1ccc2nnn(OCC(=O)Nc3cccc(C#N)c3)c2c1 10.8%
COc1ccc(N2C(=O)C(CC(=O)Nc3ccccc3)N(Cc3ccc(OC)c(OC)c3)C2=O)cc1 (centres undefined) -7.22%
CCN(CC)S(=O)(=O)c1ccc(N2CCOCC2)c(NC(=O)c2ccc(=O)n(C)n2)c1 2.54%
COc1ccc(C(=O)Nc2ccnn2C2CCN(Cc3ccncc3)CC2)cc1 -5.32%
COc1ccc(CC(=O)NC2CCSc3ccccc32)cc1OC (centres undefined) 3.11%
N#Cc1nc(N)nc(N(c2ccccc2)c2ccccc2)n1 10.4%
Cc1cc(C)cc(OCC(=O)NNC(=O)c2cc3ccccc3oc2=O)c1 -14.8%
CC(C)Nc1nnc(SC(C)C(=O)N(C)C2CCCCC2)s1 (centres undefined) 3.93%
CCOC(=O)/C(=N\Nc1ccccc1[N+](=O)[O-])c1csc(Nc2ccccc2)n1 -14.3%
COc1cc2c(cc1OC)CN(C(=O)c1cc(S(=O)(=O)N3CCCCC3)ccc1Cl)CC2 10.9%
CC(Oc1ccc(Br)cc1)C(=O)NC1CCCCCC1 (centres undefined) -16.6%
C=C(C)C(=O)Nc1cccc(C2=NOC3(C2)C[C@H](C(N)=O)N(C(=O)C(c2ccccc2)c2ccccc2)C3)c1 (some centres undefined) 0.48%
Cc1ccc(C(=O)NC(=S)Nc2ccc3[nH]c(=O)[nH]c3c2)cc1C 3.06%
CC(=NNC(=O)c1ccncc1)c1ccc(Cl)c(Cl)c1 -7.3%
Cc1ccc2nc(Nc3ccccc3O)nc(-c3ccccc3)c2c1 -6.93%
CC1(C)C2CCC1(C)C(OC(=O)c1ccc(O)cc1)C2 (centres undefined) -0.433%
Clc1cccc(-c2nc(NCC3CCCO3)c3ccccc3n2)c1 (centres undefined) -7.27%
COc1cc(C(=O)N2CCN(C3CCC(C)CC3)CC2)cc(OC)c1OC (centres undefined) -0.962%
CN(CC(=O)Nc1ccc(F)c(F)c1F)C(=O)Cn1cnc2c1c(=O)n(C)c(=O)n2C -2.69%
COc1ccccc1-n1nnnc1SCC(=O)NC(=O)Cc1ccccc1 2.76%
CCc1ccc(-c2cc(C)no2)cc1S(=O)(=O)NCCc1ccc(S(N)(=O)=O)cc1 -13.2%
O=C(CN1CCOc2ccccc21)N1CCC(Cc2ccccc2)CC1 5.49%
Cc1ccc(S(=O)(=O)N(Cc2cccc([N+](=O)[O-])c2)C(=O)N2CCN(C)CC2)cc1 4.92%
Cc1ccc(NC(=S)NC(NC(=O)Cc2cccc3ccccc23)C(Cl)(Cl)Cl)cc1 (centres undefined) 36%
CC(C)(C)c1nnc2sc(SCC(O)=C(C#N)c3nc4ccccc4[nH]3)nn2c1=O -7.27%
CCOc1ccc(NC(=O)CCC(=O)NNC(=O)NC2CCCCC2)cc1 -2.59%
C=CCNc1cnn(-c2ccc(C)cc2)c(=O)c1Cl -110%
O=c1[nH]c(NCCO)nnc1Cc1ccc(Cl)cc1 5.61%
CCOC(=O)c1c(NC(=O)CN2C(=O)NC3(CCC(C)CC3)C2=O)sc(C)c1CC (centres undefined) 0.199%
CCOC(=O)N1CCN(C(=O)c2ccc3c(=O)n(CCc4ccc(OC)c(OC)c4)c(=O)[nH]c3c2)CC1 2.29%
CC1CC(C)CN(CC(=O)N2c3ccccc3CCc3ccccc32)C1 (centres undefined) -0.982%
Cc1ccc(CNC(=O)c2ccc(CS(=O)Cc3cccc(Cl)c3)o2)cc1 (centres undefined) 2.54%
COC(=O)C1CCN(CC(N)=O)CC1 -7.19%
COc1cc(C)cc(CN2CCC(Cc3ccccc3)CC2)c1O 2.68%
COCC(=O)N(C)[C@H]1C[C@H]2c3cc(Oc4ccccc4C)ccc3CCN2C(=O)[C@H]1[C@H](C)O -16.5%
CC(=NNC(=S)N1CCCCCC1)c1ccccn1 58.9%
Cc1ccc(OCC(=O)Nc2ccc3oc(=O)ccc3c2)cc1C -15.4%
CC(C)[C@@H](NC(=O)OC(C)(C)C)C(=O)NCC1CCC(C(=O)N[C@@H](Cc2ccccc2)C(=O)O)CC1 (some centres undefined) -3.13%
Cc1cccc(-n2ncc(C#N)c2-n2cccc2)c1 3.18%
Cc1cc(=O)oc2cc(OCC(=O)N3CCN(c4ccc(F)cc4)CC3)c(Cl)cc12 -0.292%
CN(C)/C=C(\C#N)C(=O)c1cccnc1Oc1ccc(F)cc1F -3.39%
CCOC(=O)CCCNC(=O)CN1C(=O)NC(CCc2ccccc2)C1=O (centres undefined) 4.69%
COc1ccccc1NC(=O)CCCc1c[nH]c2ccccc12 -1.28%
CC(C)OC(=O)CN1CCN(c2ccc(Cl)cc2)CC1 -22.1%
O=C(c1cccc(S(=O)(=O)N2CCCCCC2)c1)N1CCN(Cc2ccccc2)CC1 -3.86%
CCN(CC)S(=O)(=O)c1cccc(NC(=O)c2ccc(S(=O)(=O)N3CCCC3)cc2)c1 11%
Cc1ccc(OCC(=O)Nc2ccc(NC(=O)c3cccs3)cc2)c(C)c1 27.8%
O=[N+]([O-])c1ccc(N=NNc2ccc([N+](=O)[O-])cc2)cc1 -19.3%
